The supplement of paper PMC10849652
Of roughly 8,800 targets only a part is listed; those with a hit were picked by preference. About 0.5% of all pairs of compound and target were hits.

Tests used:
Assay in all cases: log2 fold change, soluble protein after heating vs DMSO (PISA); higher = thermal stabilisation; K562 lysate, 10 uM; active = over 0.2 and 3.5 SD of the protein, either way, in both replicates (recomputed)
lapatinib = compound: CS(=O)(=O)CCNCc1ccc(-c2ccc3ncnc(Nc4ccc(OCc5cccc(F)c5)c(Cl)c4)c3c2)o1 [lapatinib]
Method in brief: (§1)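 Dounce homogenisation of K562 pellets in PBS pH 7.4 with 1 mM MgCl2 produced a crude extract, used at 1 mg/mL protein. Exposure to 10 μM compound lasted 30 min, and aliquots were then heated for 3 min across 48°C-58°C, pooled and brought to 0.5% NP-40 at 4°C. The supernatant after 21,000xg for 90 min was quantified by TMTpro 16plex LC-MS/MS with channel sums equalised. Duplicate values are given as log-two fold change in thermal stability relative to solvent controls.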

pictilisib = compound: CS(=O)(=O)N1CCN(Cc2cc3nc(-c4cccc5[nH]ncc45)nc(N4CCOCC4)c3s2)CC1 [pictilisib]
Method in brief: as §1

crizotinib = compound: C[C@@H](Oc1cc(-c2cnn(C3CCNCC3)c2)cnc1N)c1c(Cl)ccc(F)c1Cl [crizotinib]
Method in brief: as §1

[1] = compound: C[C@H](C1=CC=C(C=C1)C(=O)NC2=C3C=CNC3=NC=C2)N
Method in brief: as §1

duvelisib = compound: C[C@H](Nc1ncnc2nc[nH]c12)c1cc2cccc(Cl)c2c(=O)n1-c1ccccc1 [duvelisib]
Method in brief: as §1

gandotinib = compound: Cc1cc(Nc2cc(CN3CCOCC3)c3nc(C)c(Cc4ccc(Cl)cc4F)n3n2)n[nH]1 [gandotinib]
Method in brief: as §1

tozasertib = compound: Cc1cc(Nc2cc(N3CCN(C)CC3)nc(Sc3ccc(NC(=O)C4CC4)cc3)n2)n[nH]1 [tozasertib]
Method in brief: as §1

doramapimod = compound: Cc1ccc(-n2nc(C(C)(C)C)cc2NC(=O)Nc2ccc(OCCN3CCOCC3)c3ccccc23)cc1 [doramapimod]
Method in brief: as §1

bafetinib = compound: Cc1ccc(NC(=O)c2ccc(CN3CC[C@H](N(C)C)C3)c(C(F)(F)F)c2)cc1Nc1nccc(-c2cncnc2)n1 [bafetinib]
Method in brief: as §1

[2] = compound: Cc1cccc(CC(=O)N2CCc3c2ccc(-c2cn(C)c4ncnc(N)c24)c3F)n1
Method in brief: as §1

nilotinib = compound: Cc1cn(-c2cc(NC(=O)c3ccc(C)c(Nc4nccc(-c5cccnc5)n4)c3)cc(C(F)(F)F)c2)cn1 [nilotinib]
Method in brief: as §1

[3] = compound: Cc1nc(Nc2n[nH]c3c2CN(C(=O)N[C@H](CN(C)C)c2ccccc2)C3(C)C)c2sccc2n1
Method in brief: as §1

dasatinib = compound: Cc1nc(Nc2ncc(C(=O)Nc3c(C)cccc3Cl)s2)cc(N2CCN(CCO)CC2)n1 [dasatinib]
Method in brief: as §1

[4] = compound: Cc1ncc(-c2ccnc(Nc3ccc(S(C)(=O)=O)cc3)n2)n1C(C)C
Method in brief: as §1

[5] = compound: Cn1cc(-c2ccc3c(c2)CCN3C(=O)Cc2cccc(C(F)(F)F)c2)c2c(N)ncnc21
Method in brief: as §1

quisinostat = compound: Cn1cc(CNCC2CCN(c3ncc(C(=O)NO)cn3)CC2)c2ccccc21 [quisinostat]
Method in brief: as §1

tipifarnib = compound: Cn1cncc1[C@@](N)(c1ccc(Cl)cc1)c1ccc2c(c1)c(-c1cccc(Cl)c1)cc(=O)n2C [tipifarnib]
Method in brief: as §1

[6] = compound: NC(=O)Nc1cc(-c2cccc(F)c2)sc1C(=O)N[C@H]1CCCNC1
Method in brief: as §1

[7] = compound: NC(=O)c1cnc(N[C@@H]2CCCC[C@@H]2N)nc1Nc1cccc(-n2nccn2)c1
Method in brief: as §1

[8] = compound: NC1(c2ccc(-c3nc4ccn5c(=O)[nH]nc5c4cc3-c3ccccc3)cc2)CCC1
Method in brief: as §1

Measured: log2 fold change

PCF11 (UniProt O94913)
Chain of UniProt O94913 (O94913 whole entry, looked up): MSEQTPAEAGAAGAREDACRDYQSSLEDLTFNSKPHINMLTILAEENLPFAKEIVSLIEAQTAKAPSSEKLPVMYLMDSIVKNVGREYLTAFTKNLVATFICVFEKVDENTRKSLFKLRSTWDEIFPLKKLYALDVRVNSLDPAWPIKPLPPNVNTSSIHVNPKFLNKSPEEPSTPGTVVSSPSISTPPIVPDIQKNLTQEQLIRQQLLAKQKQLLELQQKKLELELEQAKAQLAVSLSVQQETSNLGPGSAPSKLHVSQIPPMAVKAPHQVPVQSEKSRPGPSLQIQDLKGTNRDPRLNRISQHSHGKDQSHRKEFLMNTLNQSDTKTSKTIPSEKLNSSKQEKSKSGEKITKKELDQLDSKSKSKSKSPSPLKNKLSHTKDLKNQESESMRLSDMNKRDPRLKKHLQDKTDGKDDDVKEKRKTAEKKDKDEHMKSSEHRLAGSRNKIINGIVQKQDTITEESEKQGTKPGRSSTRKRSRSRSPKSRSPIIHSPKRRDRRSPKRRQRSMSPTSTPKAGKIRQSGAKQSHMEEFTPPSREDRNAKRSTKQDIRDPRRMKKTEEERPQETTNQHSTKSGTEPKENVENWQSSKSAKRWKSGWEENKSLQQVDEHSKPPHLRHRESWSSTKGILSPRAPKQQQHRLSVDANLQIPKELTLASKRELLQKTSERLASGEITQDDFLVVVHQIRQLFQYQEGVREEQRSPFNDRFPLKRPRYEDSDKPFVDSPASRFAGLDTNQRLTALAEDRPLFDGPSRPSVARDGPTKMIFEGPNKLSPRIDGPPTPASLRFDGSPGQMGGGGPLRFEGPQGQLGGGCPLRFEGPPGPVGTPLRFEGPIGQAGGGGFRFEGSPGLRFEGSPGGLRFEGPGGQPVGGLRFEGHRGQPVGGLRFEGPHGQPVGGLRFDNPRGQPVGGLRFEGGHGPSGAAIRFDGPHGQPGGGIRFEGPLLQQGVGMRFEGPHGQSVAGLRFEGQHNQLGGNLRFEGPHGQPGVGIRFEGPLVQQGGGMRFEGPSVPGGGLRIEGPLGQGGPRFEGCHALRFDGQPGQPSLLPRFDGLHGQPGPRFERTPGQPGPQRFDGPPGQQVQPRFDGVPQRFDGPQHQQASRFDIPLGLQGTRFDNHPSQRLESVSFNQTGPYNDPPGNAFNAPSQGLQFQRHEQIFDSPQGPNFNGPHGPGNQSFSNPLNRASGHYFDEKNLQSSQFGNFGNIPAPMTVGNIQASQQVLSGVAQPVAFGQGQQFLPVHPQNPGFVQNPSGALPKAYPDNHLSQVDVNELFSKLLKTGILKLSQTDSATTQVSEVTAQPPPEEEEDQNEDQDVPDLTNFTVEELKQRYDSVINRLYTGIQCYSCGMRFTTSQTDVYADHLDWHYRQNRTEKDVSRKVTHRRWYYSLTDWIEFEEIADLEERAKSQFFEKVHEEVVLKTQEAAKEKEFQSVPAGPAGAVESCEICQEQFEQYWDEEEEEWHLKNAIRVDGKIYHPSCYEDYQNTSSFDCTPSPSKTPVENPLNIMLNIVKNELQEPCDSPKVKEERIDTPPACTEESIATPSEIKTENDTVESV
inactive: lapatinib -0.017 | pictilisib -0.014 | crizotinib -0.018 | [1] 0.058 | duvelisib 0.005 | gandotinib -0.086 | tozasertib -0.004 | doramapimod -0.031 | bafetinib -0.021 | [2] -0.017 | nilotinib -0.003 | [3] -0.001 | dasatinib -0.042 | [4] 0.023 | [5] -0.017 | quisinostat -0.004 | tipifarnib -0.029 | [6] 0.019 | [7] -0.013 | [8] -0.012

PKP3 isoform 2 (UniProt Q9Y446)
Chain of UniProt Q9Y446 (Q9Y446 whole entry, looked up): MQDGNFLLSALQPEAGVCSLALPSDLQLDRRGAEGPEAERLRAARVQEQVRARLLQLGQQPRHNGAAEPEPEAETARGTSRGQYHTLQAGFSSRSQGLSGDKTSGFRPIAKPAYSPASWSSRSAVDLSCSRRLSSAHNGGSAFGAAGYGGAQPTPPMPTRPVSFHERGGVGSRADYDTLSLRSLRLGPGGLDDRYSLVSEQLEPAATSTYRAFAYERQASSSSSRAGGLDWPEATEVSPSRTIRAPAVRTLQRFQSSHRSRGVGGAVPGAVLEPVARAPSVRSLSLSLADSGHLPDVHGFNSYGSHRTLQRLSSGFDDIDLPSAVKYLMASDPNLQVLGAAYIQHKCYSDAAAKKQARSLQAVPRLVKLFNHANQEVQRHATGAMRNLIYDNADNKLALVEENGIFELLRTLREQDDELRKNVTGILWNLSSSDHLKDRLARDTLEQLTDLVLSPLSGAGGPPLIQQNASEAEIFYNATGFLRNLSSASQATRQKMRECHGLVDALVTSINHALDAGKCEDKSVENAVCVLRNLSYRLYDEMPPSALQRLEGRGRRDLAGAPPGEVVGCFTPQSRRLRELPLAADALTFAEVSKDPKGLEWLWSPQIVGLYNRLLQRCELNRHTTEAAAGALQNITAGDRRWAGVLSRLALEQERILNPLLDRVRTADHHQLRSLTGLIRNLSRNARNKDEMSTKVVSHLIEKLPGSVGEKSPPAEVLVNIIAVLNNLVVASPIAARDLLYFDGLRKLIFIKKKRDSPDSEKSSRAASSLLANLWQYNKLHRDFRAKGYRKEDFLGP
inactive: lapatinib -0.007 | pictilisib -0.004 | crizotinib 0.043 | [1] -0.024 | duvelisib -0.048 | gandotinib 0.04 | tozasertib -0.039 | doramapimod 0.08 | bafetinib -0.085 | [2] 0.027 | nilotinib -0.034 | [3] -0.021 | dasatinib 0 | [4] -0.039 | [5] -0.001 | quisinostat -0.012 | tipifarnib 0.007 | [6] -0.051 | [7] -0.021 | [8] 0.02

PGGT1B (UniProt P53609)
Chain of UniProt P53609 (P53609 whole entry, looked up): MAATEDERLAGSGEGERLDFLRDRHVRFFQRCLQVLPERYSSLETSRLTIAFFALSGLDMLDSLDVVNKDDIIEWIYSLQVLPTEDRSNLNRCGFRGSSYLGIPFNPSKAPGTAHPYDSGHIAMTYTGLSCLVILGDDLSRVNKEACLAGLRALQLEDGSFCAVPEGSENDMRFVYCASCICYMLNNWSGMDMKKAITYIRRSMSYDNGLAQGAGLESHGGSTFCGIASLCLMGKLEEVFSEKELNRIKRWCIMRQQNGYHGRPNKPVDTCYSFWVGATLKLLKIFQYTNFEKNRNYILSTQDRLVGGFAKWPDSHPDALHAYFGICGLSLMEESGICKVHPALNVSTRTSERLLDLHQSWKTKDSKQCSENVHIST
inactive: lapatinib 0.013 | pictilisib -0.012 | crizotinib 0.01 | [1] 0.013 | duvelisib -0.019 | gandotinib -0.158 | tozasertib 0.083 | doramapimod 0.047 | bafetinib 0.076 | [2] -0.074 | nilotinib 0.01 | [3] -0.005 | dasatinib 0.005 | [4] -0.03 | [5] 0.048 | quisinostat 0.066 | tipifarnib 0.208 | [6] 0.018 | [7] -0.037 | [8] 0.047

PRKD2 isoform 3 (UniProt Q9BZL6)
Chain of UniProt Q9BZL6 (Q9BZL6 whole entry, looked up): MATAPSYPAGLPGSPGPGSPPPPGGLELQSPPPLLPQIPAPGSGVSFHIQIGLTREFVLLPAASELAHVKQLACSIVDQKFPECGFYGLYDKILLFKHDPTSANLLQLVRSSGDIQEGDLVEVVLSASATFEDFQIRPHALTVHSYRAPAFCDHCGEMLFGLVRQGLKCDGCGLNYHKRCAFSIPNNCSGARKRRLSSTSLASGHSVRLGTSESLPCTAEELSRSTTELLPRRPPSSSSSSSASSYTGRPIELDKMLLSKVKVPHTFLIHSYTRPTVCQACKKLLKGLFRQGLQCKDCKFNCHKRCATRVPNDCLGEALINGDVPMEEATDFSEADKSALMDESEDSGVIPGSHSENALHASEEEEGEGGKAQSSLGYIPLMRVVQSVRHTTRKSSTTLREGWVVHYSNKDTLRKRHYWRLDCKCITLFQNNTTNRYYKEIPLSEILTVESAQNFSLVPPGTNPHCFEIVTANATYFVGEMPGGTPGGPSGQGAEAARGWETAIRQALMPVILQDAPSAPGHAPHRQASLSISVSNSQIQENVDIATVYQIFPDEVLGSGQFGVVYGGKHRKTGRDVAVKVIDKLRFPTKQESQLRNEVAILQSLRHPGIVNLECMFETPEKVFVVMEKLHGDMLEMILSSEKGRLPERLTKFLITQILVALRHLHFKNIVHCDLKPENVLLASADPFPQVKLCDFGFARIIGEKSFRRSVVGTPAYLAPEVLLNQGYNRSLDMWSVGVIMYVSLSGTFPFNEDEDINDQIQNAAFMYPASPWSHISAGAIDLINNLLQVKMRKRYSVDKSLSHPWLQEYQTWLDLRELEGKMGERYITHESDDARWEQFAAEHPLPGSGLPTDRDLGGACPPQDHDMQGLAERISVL
inactive: lapatinib 0.087 | pictilisib -0.009 | crizotinib -0.043 | [1] -0.047 | duvelisib 0.05 | gandotinib -0.15 | tozasertib 0.019 | doramapimod -0.002 | bafetinib 0.02 | [2] -0.01 | nilotinib 0.079 | [3] -0.229 | dasatinib 0.028 | [4] -0.054 | [5] 0.04 | quisinostat -0.046 | tipifarnib 0.069 | [6] -0.115 | [7] 0.06 | [8] -0.01

POLD3 (UniProt Q15054)
Chain of UniProt Q15054 (Q15054 whole entry, looked up): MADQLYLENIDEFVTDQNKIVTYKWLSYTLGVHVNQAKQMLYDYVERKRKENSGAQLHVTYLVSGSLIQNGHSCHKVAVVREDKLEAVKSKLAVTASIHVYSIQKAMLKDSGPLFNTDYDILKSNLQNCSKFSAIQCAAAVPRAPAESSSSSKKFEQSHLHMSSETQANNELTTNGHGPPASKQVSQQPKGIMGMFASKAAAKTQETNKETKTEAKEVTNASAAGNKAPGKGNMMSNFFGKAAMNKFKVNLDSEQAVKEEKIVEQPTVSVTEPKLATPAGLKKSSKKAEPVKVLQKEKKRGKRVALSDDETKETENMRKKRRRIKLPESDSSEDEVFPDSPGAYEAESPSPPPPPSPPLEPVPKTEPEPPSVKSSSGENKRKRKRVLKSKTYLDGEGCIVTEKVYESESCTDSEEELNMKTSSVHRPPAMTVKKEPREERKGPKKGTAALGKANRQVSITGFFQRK
inactive: lapatinib 0.03 | pictilisib -0.046 | crizotinib -0.056 | [1] 0.022 | duvelisib -0.033 | gandotinib -0.079 | tozasertib 0.021 | doramapimod 0.001 | bafetinib -0.031 | [2] -0.038 | nilotinib 0.03 | [3] -0.014 | dasatinib -0.002 | [4] 0.029 | [5] 0.007 | quisinostat -0.049 | tipifarnib 0.002 | [6] 0.013 | [7] 0.018 | [8] -0.027

PPOX (UniProt P50336)
Chain of UniProt P50336 (P50336 whole entry, looked up): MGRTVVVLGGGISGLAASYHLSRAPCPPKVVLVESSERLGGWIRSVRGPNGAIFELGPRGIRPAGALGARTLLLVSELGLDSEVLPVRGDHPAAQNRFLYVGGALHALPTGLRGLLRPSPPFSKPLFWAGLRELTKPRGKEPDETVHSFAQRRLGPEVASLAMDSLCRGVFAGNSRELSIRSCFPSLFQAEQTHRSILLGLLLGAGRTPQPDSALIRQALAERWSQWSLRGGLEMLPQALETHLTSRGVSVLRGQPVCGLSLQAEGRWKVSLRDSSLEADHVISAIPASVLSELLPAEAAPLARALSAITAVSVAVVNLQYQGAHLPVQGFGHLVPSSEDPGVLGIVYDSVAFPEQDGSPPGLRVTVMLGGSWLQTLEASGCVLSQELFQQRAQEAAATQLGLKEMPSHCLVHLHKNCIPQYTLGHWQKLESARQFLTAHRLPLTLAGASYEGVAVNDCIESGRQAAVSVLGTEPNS
inactive: pictilisib 0.111 | crizotinib -0.068 | [1] -0.075 | duvelisib 0.04 | tozasertib 0.003 | doramapimod 0.206 | bafetinib -0.028 | [2] 0.11 | nilotinib 0.227 | [3] -0.001 | dasatinib 0.086 | [4] 0.054 | [5] -0.004 | quisinostat 0.129 | tipifarnib -0.012 | [6] -0.019 | [7] -0.008 | [8] -0.036
active: lapatinib 0.379 | gandotinib 0.581

PELO (UniProt Q9BRX2)
Chain of UniProt Q9BRX2 (Q9BRX2 whole entry, looked up): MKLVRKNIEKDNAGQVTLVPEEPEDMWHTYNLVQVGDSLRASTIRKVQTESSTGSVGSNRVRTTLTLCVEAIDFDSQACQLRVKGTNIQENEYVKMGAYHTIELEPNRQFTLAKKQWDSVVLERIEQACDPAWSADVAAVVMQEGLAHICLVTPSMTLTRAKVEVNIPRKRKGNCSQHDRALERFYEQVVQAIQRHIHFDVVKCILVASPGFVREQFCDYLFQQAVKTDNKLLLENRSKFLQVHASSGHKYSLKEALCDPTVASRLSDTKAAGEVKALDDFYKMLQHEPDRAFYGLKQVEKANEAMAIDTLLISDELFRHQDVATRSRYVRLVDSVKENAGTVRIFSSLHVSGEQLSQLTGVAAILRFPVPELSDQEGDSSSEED
inactive: lapatinib 0.036 | pictilisib 0.001 | crizotinib -0.064 | duvelisib -0.039 | gandotinib -0.202 | tozasertib 0.022 | doramapimod 0.019 | bafetinib -0.054 | [2] -0.175 | nilotinib 0.012 | [3] -0.025 | dasatinib 0.052 | [4] -0.026 | [5] 0.032 | quisinostat -0.022 | tipifarnib 0.007 | [6] 0.037 | [7] 0.018 | [8] -0.029
active: [1] 0.369

PPP2R5C isoform 4 (UniProt Q13362)
inactive: lapatinib -0.05 | pictilisib 0 | crizotinib 0.015 | [1] -0.051 | duvelisib 0.213 | gandotinib -0.034 | tozasertib 0.025 | doramapimod -0.11 | bafetinib -0.077 | [2] 0.055 | nilotinib -0.012 | [3] -0.005 | dasatinib 0.031 | [4] -0.002 | [5] 0.017 | quisinostat -0.126 | tipifarnib 0.021 | [6] 0.079 | [7] -0.013 | [8] -0.04
